According to PMC11006913:

Legend:
Test in all cases: PBM; 200 nM protein, PBS
Settings in all cases: dsDNA, one strand shown
[1] = molecular target: HOXB9 (Homo sapiens, UniProt P17482 171-250, T197M)
[2] = molecular target: HOXA7 (Homo sapiens, UniProt P31268 116-202)
[3] = molecular target: HOXB9 (Homo sapiens, UniProt P17482 171-250)
[4] = molecular target: HOXD13 (Homo sapiens, UniProt P35453 263-343, T313R)
[5] = molecular target: HOXD13 (Homo sapiens, UniProt P35453 263-343)
[6] = molecular target: HOXD13 (Homo sapiens, UniProt P35453 263-343, T313A)
Chain of HOXD13 (Homo sapiens, UniProt P35453 263-343, T313A) (P35453 263-343 T313A): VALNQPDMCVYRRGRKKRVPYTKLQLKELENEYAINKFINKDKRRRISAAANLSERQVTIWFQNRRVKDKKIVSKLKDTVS

[7] = molecular target: HOXB9 (Homo sapiens, UniProt P17482 171-250, R186Q)
Chain of HOXB9 (Homo sapiens, UniProt P17482 171-250, R186Q) (P17482 171-250 R186Q): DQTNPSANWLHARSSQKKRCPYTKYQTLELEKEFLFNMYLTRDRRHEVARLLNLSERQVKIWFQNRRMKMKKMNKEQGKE

[8] = molecular target: HOXA7 (Homo sapiens, UniProt P31268 116-202, W177C)
Chain of HOXA7 (Homo sapiens, UniProt P31268 116-202, W177C) (P31268 116-202 W177C): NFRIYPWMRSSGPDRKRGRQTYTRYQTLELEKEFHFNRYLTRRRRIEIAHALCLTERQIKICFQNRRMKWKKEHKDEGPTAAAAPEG

[9] = molecular target: HOXB6 (Homo sapiens, UniProt P17509 132-218, K202E)
Chain of HOXB6 (Homo sapiens, UniProt P17509 132-218, K202E) (P17509 132-218 K202E): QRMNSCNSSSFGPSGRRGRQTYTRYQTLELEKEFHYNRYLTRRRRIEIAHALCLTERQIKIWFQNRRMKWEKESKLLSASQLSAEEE

[10] = molecular target: T1, NKX2-6 (Homo sapiens, UniProt A6NCS4 118-204, R150C)
T1 sequence: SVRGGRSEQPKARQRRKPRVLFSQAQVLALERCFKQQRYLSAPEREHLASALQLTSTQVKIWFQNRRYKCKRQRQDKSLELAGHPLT

[11] = molecular target: HOXB6 (Homo sapiens, UniProt P17509 132-218)
Chain of HOXB6 (Homo sapiens, UniProt P17509 132-218) (P17509 132-218): as the sequence (P17509 132-218 K202E) above, with E71K counted along it

[12] = molecular target: PRRX1 (Homo sapiens, UniProt P54821 80-166, F113S)
Chain of PRRX1 (Homo sapiens, UniProt P54821 80-166, F113S) (P54821 80-166 F113S): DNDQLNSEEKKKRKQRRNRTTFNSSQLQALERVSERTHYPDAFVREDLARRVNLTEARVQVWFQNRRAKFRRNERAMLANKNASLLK

[13] = molecular target: HOXA4 (Homo sapiens, UniProt Q00056 201-287, R217L)
Chain of HOXA4 (Homo sapiens, UniProt Q00056 201-287, R217L) (Q00056 201-287 R217L): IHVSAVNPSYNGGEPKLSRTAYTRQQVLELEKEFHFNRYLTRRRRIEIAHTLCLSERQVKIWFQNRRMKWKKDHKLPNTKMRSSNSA

[14] = molecular target: MSX2 (Homo sapiens, UniProt P35548 130-214, R199I)
Chain of MSX2 (Homo sapiens, UniProt P35548 130-214, R199I) (P35548 130-214 R199I): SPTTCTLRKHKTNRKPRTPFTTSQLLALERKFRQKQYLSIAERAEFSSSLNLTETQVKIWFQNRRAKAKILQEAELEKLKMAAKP

[15] = molecular target: HOXA4 (Homo sapiens, UniProt Q00056 201-287, W262F)
Chain of HOXA4 (Homo sapiens, UniProt Q00056 201-287, W262F) (Q00056 201-287 W262F): as the sequence (Q00056 201-287 R217L) above, with L17R, W62F counted along it

[16] = molecular target: HOXC10 (Homo sapiens, UniProt Q9NYD6 254-340)
Chain of HOXC10 (Homo sapiens, UniProt Q9NYD6 254-340) (Q9NYD6 254-340): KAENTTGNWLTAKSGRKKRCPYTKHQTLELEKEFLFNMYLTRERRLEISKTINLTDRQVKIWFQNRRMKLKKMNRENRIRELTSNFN

[17] = molecular target: ALX3 (Homo sapiens, UniProt O95076 139-225, N203Q)
Chain of ALX3 (Homo sapiens, UniProt O95076 139-225, N203Q) (O95076 139-225 N203Q): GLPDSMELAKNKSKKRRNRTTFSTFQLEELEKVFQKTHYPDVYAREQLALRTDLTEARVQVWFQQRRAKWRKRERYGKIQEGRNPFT

[18] = molecular target: HOXC10 (Homo sapiens, UniProt Q9NYD6 254-340, K271E)
Chain of HOXC10 (Homo sapiens, UniProt Q9NYD6 254-340, K271E) (Q9NYD6 254-340 K271E): as the sequence (Q9NYD6 254-340) above, with K18E counted along it

[19] = molecular target: MSX2 (Homo sapiens, UniProt P35548 130-214)
Chain of MSX2 (Homo sapiens, UniProt P35548 130-214) (P35548 130-214): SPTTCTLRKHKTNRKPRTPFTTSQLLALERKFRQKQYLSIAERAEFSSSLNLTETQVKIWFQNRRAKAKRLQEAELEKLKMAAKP

[20] = molecular target: ALX3 (Homo sapiens, UniProt O95076 139-225)
Chain of ALX3 (Homo sapiens, UniProt O95076 139-225) (O95076 139-225): as the sequence (O95076 139-225 N203Q) above, with Q65N counted along it

[21] = molecular target: ALX3 (Homo sapiens, UniProt O95076 139-225, L168Q)
Chain of ALX3 (Homo sapiens, UniProt O95076 139-225, L168Q) (O95076 139-225 L168Q): as the sequence (O95076 139-225 N203Q) above, with L30Q, Q65N counted along it

[22] = molecular target: ALX3 (Homo sapiens, UniProt O95076 139-225, L168V)
Chain of ALX3 (Homo sapiens, UniProt O95076 139-225, L168V) (O95076 139-225 L168V): as the sequence (O95076 139-225 N203Q) above, with L30V, Q65N counted along it

[23] = molecular target: MSX2 (Homo sapiens, UniProt P35548 130-214, F161Y)
Chain of MSX2 (Homo sapiens, UniProt P35548 130-214, F161Y) (P35548 130-214 F161Y): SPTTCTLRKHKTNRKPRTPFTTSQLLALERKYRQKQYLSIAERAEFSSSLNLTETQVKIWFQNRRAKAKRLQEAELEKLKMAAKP

[24] = molecular target: ALX3 (Homo sapiens, UniProt O95076 139-225, N203S)
Chain of ALX3 (Homo sapiens, UniProt O95076 139-225, N203S) (O95076 139-225 N203S): as the sequence (O95076 139-225 N203Q) above, with Q65S counted along it

[25] = molecular target: PRRX1 (Homo sapiens, UniProt P54821 80-166)
Chain of PRRX1 (Homo sapiens, UniProt P54821 80-166) (P54821 80-166): as the sequence (P54821 80-166 F113S) above, with S34F counted along it

[26] = molecular target: ALX4 (Homo sapiens, UniProt Q9H161 200-286)
Chain of ALX4 (Homo sapiens, UniProt Q9H161 200-286) (Q9H161 200-286): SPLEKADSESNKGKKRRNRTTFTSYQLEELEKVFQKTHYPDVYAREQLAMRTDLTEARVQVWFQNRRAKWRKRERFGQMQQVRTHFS

[27] = molecular target: ALX4 (Homo sapiens, UniProt Q9H161 200-286, Q225E)
Chain of ALX4 (Homo sapiens, UniProt Q9H161 200-286, Q225E) (Q9H161 200-286 Q225E): as the sequence (Q9H161 200-286) above, with Q26E counted along it

[28] = molecular target: HOXC9 (Homo sapiens, UniProt P31274 178-260, K195R)
Chain of HOXC9 (Homo sapiens, UniProt P31274 178-260, K195R) (P31274 178-260 K195R): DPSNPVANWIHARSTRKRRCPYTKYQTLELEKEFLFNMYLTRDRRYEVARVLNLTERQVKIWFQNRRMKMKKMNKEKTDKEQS

[29] = molecular target: HOXC9 (Homo sapiens, UniProt P31274 178-260)
Chain of HOXC9 (Homo sapiens, UniProt P31274 178-260) (P31274 178-260): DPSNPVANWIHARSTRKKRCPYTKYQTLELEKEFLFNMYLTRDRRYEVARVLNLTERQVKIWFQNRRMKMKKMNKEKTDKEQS

[30] = molecular target: HOXC9 (Homo sapiens, UniProt P31274 178-260, R193K)
Chain of HOXC9 (Homo sapiens, UniProt P31274 178-260, R193K) (P31274 178-260 R193K): as the sequence (P31274 178-260) above, with R16K counted along it

[31] = molecular target: HOXC9 (Homo sapiens, UniProt P31274 178-260, R222W)
Chain of HOXC9 (Homo sapiens, UniProt P31274 178-260, R222W) (P31274 178-260 R222W): as the sequence (P31274 178-260) above, with R45W counted along it

Chain of HOXB9 (Homo sapiens, UniProt P17482 171-250) (P17482 171-250): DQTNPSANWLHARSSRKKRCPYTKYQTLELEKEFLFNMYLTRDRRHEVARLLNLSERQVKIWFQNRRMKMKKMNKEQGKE
Chain of HOXA7 (Homo sapiens, UniProt P31268 116-202) (P31268 116-202): as the sequence (P31268 116-202 W177C) above, with C62W counted along it
Chain of HOXB9 (Homo sapiens, UniProt P17482 171-250, T197M) (P17482 171-250 T197M): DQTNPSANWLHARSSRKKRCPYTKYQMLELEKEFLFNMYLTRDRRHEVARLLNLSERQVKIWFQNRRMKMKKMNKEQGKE
Chain of HOXD13 (Homo sapiens, UniProt P35453 263-343, T313R) (P35453 263-343 T313R): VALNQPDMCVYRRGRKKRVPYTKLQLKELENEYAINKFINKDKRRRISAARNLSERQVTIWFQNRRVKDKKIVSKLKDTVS
Chain of HOXD13 (Homo sapiens, UniProt P35453 263-343) (P35453 263-343): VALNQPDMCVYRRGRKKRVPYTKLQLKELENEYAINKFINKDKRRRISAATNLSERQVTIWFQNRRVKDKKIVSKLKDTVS

For CTATAAAC, the binding signal [1] was 9.58 upbm affinity estimate (log intensity, higher = more binding, comparable within an allelic series), the binding signal [2] was 9.84 upbm affinity estimate (log intensity, higher = more binding, comparable within an allelic series) and the binding signal [3] was 11.5 upbm affinity estimate (log intensity, higher = more binding, comparable within an allelic series). For the same sequence, the binding signal [4] was 10.9 upbm affinity estimate (log intensity, higher = more binding, comparable within an allelic series), the binding signal [5] was 12.2 upbm affinity estimate (log intensity, higher = more binding, comparable within an allelic series) and the binding signal [6] was 12 upbm affinity estimate (log intensity, higher = more binding, comparable within an allelic series). The binding signal [7] was 11.2 upbm affinity estimate (log intensity, higher = more binding, comparable within an allelic series) and the binding signal [8] was 8.92 upbm affinity estimate (log intensity, higher = more binding, comparable within an allelic series).

In the case of AGGCCTGG, the binding signal [1] is reported as 8.45 upbm affinity estimate (log intensity, higher = more binding, comparable within an allelic series), the binding signal [9] is reported as 8.94 upbm affinity estimate (log intensity, higher = more binding, comparable within an allelic series) and the binding signal [3] is reported as 8.43 upbm affinity estimate (log intensity, higher = more binding, comparable within an allelic series). The binding signal [10] was 9.48 upbm affinity estimate (log intensity, higher = more binding, comparable within an allelic series), the binding signal [7] was 8.44 upbm affinity estimate (log intensity, higher = more binding, comparable within an allelic series) and the binding signal [11] was 8.97 upbm affinity estimate (log intensity, higher = more binding, comparable within an allelic series).

For AATTACCA, the binding signal [1] was 10.1 upbm affinity estimate (log intensity, higher = more binding, comparable within an allelic series), the binding signal [2] was 11.2 upbm affinity estimate (log intensity, higher = more binding, comparable within an allelic series) and the binding signal [12] was 11.1 upbm affinity estimate (log intensity, higher = more binding, comparable within an allelic series). The binding signal [9] was 9.98 upbm affinity estimate (log intensity, higher = more binding, comparable within an allelic series), the binding signal [13] was 11.9 upbm affinity estimate (log intensity, higher = more binding, comparable within an allelic series) and the binding signal [14] was 12.2 upbm affinity estimate (log intensity, higher = more binding, comparable within an allelic series). The binding signal [8] was 8.87 upbm affinity estimate (log intensity, higher = more binding, comparable within an allelic series), the binding signal [15] was 11.4 upbm affinity estimate (log intensity, higher = more binding, comparable within an allelic series) and the binding signal [11] was 11.7 upbm affinity estimate (log intensity, higher = more binding, comparable within an allelic series).

With CTCACGGC the binding signal [1] was 8.44 upbm affinity estimate (log intensity, higher = more binding, comparable within an allelic series), the binding signal [16] was 10 upbm affinity estimate (log intensity, higher = more binding, comparable within an allelic series) and the binding signal [3] was 8.41 upbm affinity estimate (log intensity, higher = more binding, comparable within an allelic series). The binding signal [14] was 9.58 upbm affinity estimate (log intensity, higher = more binding, comparable within an allelic series), the binding signal [17] was 7.72 upbm affinity estimate (log intensity, higher = more binding, comparable within an allelic series) and the binding signal [18] was 10 upbm affinity estimate (log intensity, higher = more binding, comparable within an allelic series). For the same sequence, the binding signal [19] was 9.43 upbm affinity estimate (log intensity, higher = more binding, comparable within an allelic series), the binding signal [20] was 7.47 upbm affinity estimate (log intensity, higher = more binding, comparable within an allelic series) and the binding signal [21] was 7.78 upbm affinity estimate (log intensity, higher = more binding, comparable within an allelic series). The binding signal [7] was 8.46 upbm affinity estimate (log intensity, higher = more binding, comparable within an allelic series), the binding signal [22] was 7.81 upbm affinity estimate (log intensity, higher = more binding, comparable within an allelic series) and the binding signal [23] was 9.43 upbm affinity estimate (log intensity, higher = more binding, comparable within an allelic series). For the same sequence, the binding signal [24] was 7.72 upbm affinity estimate (log intensity, higher = more binding, comparable within an allelic series).

GCCGGAGC was tested, and the binding signal [1] was 8.56 upbm affinity estimate (log intensity, higher = more binding, comparable within an allelic series), the binding signal [12] was 9.3 upbm affinity estimate (log intensity, higher = more binding, comparable within an allelic series) and the binding signal [3] was 8.68 upbm affinity estimate (log intensity, higher = more binding, comparable within an allelic series). The binding signal [7] was 8.69 upbm affinity estimate (log intensity, higher = more binding, comparable within an allelic series) and the binding signal [25] was 9.61 upbm affinity estimate (log intensity, higher = more binding, comparable within an allelic series).

With TCCCGGGA the binding signal [1] was 8.9 upbm affinity estimate (log intensity, higher = more binding, comparable within an allelic series), the binding signal [26] was 8.7 upbm affinity estimate (log intensity, higher = more binding, comparable within an allelic series) and the binding signal [27] was 8.23 upbm affinity estimate (log intensity, higher = more binding, comparable within an allelic series). For the same sequence, the binding signal [3] was 8.93 upbm affinity estimate (log intensity, higher = more binding, comparable within an allelic series) and the binding signal [7] was 8.89 upbm affinity estimate (log intensity, higher = more binding, comparable within an allelic series).

For GGAGCCAC, the binding signal [1] was 8.39 upbm affinity estimate (log intensity, higher = more binding, comparable within an allelic series), the binding signal [26] was 8.24 upbm affinity estimate (log intensity, higher = more binding, comparable within an allelic series) and the binding signal [27] was 8.19 upbm affinity estimate (log intensity, higher = more binding, comparable within an allelic series). The binding signal [3] was 8.65 upbm affinity estimate (log intensity, higher = more binding, comparable within an allelic series) and the binding signal [7] was 8.65 upbm affinity estimate (log intensity, higher = more binding, comparable within an allelic series).

In the case of CCCCCAGA, the binding signal [1] is reported as 8.56 upbm affinity estimate (log intensity, higher = more binding, comparable within an allelic series), the binding signal [28] is reported as 9.67 upbm affinity estimate (log intensity, higher = more binding, comparable within an allelic series) and the binding signal [3] is reported as 8.41 upbm affinity estimate (log intensity, higher = more binding, comparable within an allelic series). The binding signal [29] was 9.59 upbm affinity estimate (log intensity, higher = more binding, comparable within an allelic series), the binding signal [30] was 9.69 upbm affinity estimate (log intensity, higher = more binding, comparable within an allelic series) and the binding signal [7] was 8.47 upbm affinity estimate (log intensity, higher = more binding, comparable within an allelic series). For the same sequence, the binding signal [31] was 9.54 upbm affinity estimate (log intensity, higher = more binding, comparable within an allelic series).

In the case of AATAATAA, the binding signal [1] is reported as 9.97 upbm affinity estimate (log intensity, higher = more binding, comparable within an allelic series), the binding signal [2] is reported as 10.8 upbm affinity estimate (log intensity, higher = more binding, comparable within an allelic series) and the binding signal [9] is reported as 10 upbm affinity estimate (log intensity, higher = more binding, comparable within an allelic series). The binding signal [17] was 8.58 upbm affinity estimate (log intensity, higher = more binding, comparable within an allelic series), the binding signal [31] was 11.1 upbm affinity estimate (log intensity, higher = more binding, comparable within an allelic series) and the binding signal [8] was 8.85 upbm affinity estimate (log intensity, higher = more binding, comparable within an allelic series).

For CTAGGCTC, the binding signal [1] was 8.49 upbm affinity estimate (log intensity, higher = more binding, comparable within an allelic series), the binding signal [2] was 8.33 upbm affinity estimate (log intensity, higher = more binding, comparable within an allelic series) and the binding signal [3] was 8.52 upbm affinity estimate (log intensity, higher = more binding, comparable within an allelic series). The binding signal [7] was 8.53 upbm affinity estimate (log intensity, higher = more binding, comparable within an allelic series) and the binding signal [8] was 8.41 upbm affinity estimate (log intensity, higher = more binding, comparable within an allelic series).

AATAAAAC was tested, and the binding signal [1] was 9.76 upbm affinity estimate (log intensity, higher = more binding, comparable within an allelic series), the binding signal [16] was 12.3 upbm affinity estimate (log intensity, higher = more binding, comparable within an allelic series) and the binding signal [27] was 10.6 upbm affinity estimate (log intensity, higher = more binding, comparable within an allelic series). For the same sequence, the binding signal [3] was 11.8 upbm affinity estimate (log intensity, higher = more binding, comparable within an allelic series), the binding signal [4] was 10.9 upbm affinity estimate (log intensity, higher = more binding, comparable within an allelic series) and the binding signal [5] was 11.9 upbm affinity estimate (log intensity, higher = more binding, comparable within an allelic series). For the same sequence, the binding signal [18] was 11.7 upbm affinity estimate (log intensity, higher = more binding, comparable within an allelic series), the binding signal [6] was 11.6 upbm affinity estimate (log intensity, higher = more binding, comparable within an allelic series) and the binding signal [7] was 11.5 upbm affinity estimate (log intensity, higher = more binding, comparable within an allelic series). For the same sequence, the binding signal [31] was 11.2 upbm affinity estimate (log intensity, higher = more binding, comparable within an allelic series).
